We go through six compounds from PubChem BioAssay.

The test system of assay [1] is Human papillomavirus type 1a protein E7 (residues 44-93). The assay is described as follows: small molecules binding HPV E7 44-93 – biochemical, small-molecule microarray, residues 44-93, 635 nm fluorescence, primary screen (AID 1108).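 Note: E7 fragment applied at 1 µg/mL in TBST for 1 h at 4 C; score combines spot fluorescence with its signal to noise ratio.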 As to conditions: fluorescence 635 nm, higher = more signal.
Assay [2] can be described thus: hepatitis C replication reporter changes, two-sided – Huh7 cells, luciferase reporter, HCV replication inhibitor project, primary screen (AID 1109).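 Note: huh7 hepatoma cells harbouring a luciferase neomycin HCV replicon reporter; luciferase luminescence as measure of HCV replicon replication; test concentration not given here.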 The settings on record: Huh7 HCV replicon luciferase reporter, 48 h; higher = more signal.
For assay [3], the target named is Left-right determination factor 2 (Homo sapiens) (UniProt O00292). The assay is described as follows: small molecules binding LEFTY2 protein – biochemical, small-molecule microarray, 635 nm fluorescence scan, primary screen (AID 1110). As to conditions: higher = more signal.
The target of assay [4] is Calmodulin-1 (Homo sapiens) (UniProt P0DP23). The assay is described as follows: small molecules binding calmodulin-1 with EGTA – biochemical, small-molecule microarray, Cy5-labelled CALM1, profiling panel (AID 1111).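 Note: labelled calmodulin applied in Tris saline Tween buffer holding calcium plus EGTA and DTT.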 As to conditions: Cy5-CALM1 binding fluorescence, higher = more signal.
The target is the same in assay [5]. Briefly: small molecules binding Ca-loaded calmodulin-1 – biochemical, small-molecule microarray, Cy5-labelled CALM1, plus calcium, artefact control for SMM control-protein annotation, profiling panel (AID 1112).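 Note: score merges spot fluorescence with signal to noise from triplicate slides.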 The settings on record: Cy5-CALM1 binding fluorescence, higher = more signal.
A short description of assay [6]: probe aWnt5a binding to arrayed compounds – biochemical, biotinylated probe, 635/667 nm fluorescence, primary screen (AID 1113).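 Note: score merges 667 nm fluorescence intensity with signal-to-noise per printed feature.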 As to conditions: small-molecule microarray, higher = more signal.
The nature of assay [7]: probe aShh binding to arrayed compounds – biochemical, biotinylated probe, 635/667 nm fluorescence, primary screen (AID 1114).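 Note: probe is biotin-labelled aShh protein from a stem cell growth factor screen; measures binding of labelled protein to compounds printed on the slide; score merges feature fluorescence at 667 nm with signal-to-noise.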 As to conditions: small-molecule microarray, higher = more signal.
Assay [8] is described as follows: probe aNog binding to arrayed compounds – biochemical, biotinylated probe, 635/667 nm fluorescence, primary screen (AID 1115).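 Note: probe is biotinylated aNog protein used at 0.15 µg/mL for 1 h at 4 C; z-score combines 667 nm fluorescence of each spot with its signal to noise.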 As to conditions: small-molecule microarray, higher = more signal.
The target in assay [9] is Torsin-1A-interacting protein 1 (Homo sapiens) (UniProt Q5JTV8). The assay is described as follows: compound microarray binding of lysate hLAP1 – cell lysate, small-molecule microarray, COS7 lysate, 635/667 nm fluorescence, primary screen (AID 1116). The settings on record: 635 nm fluorescence, higher = more signal.
Assay [10] addresses Alpha-bungarotoxin (Bungarus multicinctus) (UniProt P60615). The assay is described as follows: compounds binding labelled alpha-BTX control protein – biochemical, small-molecule microarray, Alexa647 label, 635/667 nm fluorescence, artefact control for SMM control protein annotation, profiling panel (AID 1117). As to conditions: alpha-BTX-A647 binding fluorescence, higher = more signal.

The next assay concerns the target Albumin (Bos taurus) (UniProt P02769). Briefly: compounds binding labelled BSA control protein – biochemical, small-molecule microarray, Alexa647 label, 635/667 nm fluorescence, artefact control for SMM control protein annotation, profiling panel (AID 1118).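 Note: score merges 667 nm emission intensity and signal-to-noise per printed compound spot.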 As to conditions: BSA-A647 binding, fluorescence 635 nm, higher = more signal.
Assay [11] in a line: probe aXIP binding to arrayed compounds – biochemical, NeuroSMM set, 635/667 nm fluorescence, primary screen (AID 1119).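 Note: probe is the protein aXip251-270 applied at 1 µg/mL to compound-printed slides; binding of probe to printed compounds measured as 667 nm fluorescence plus signal to noise.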 The settings on record: small-molecule microarray, higher = more signal, called active from +8 up or from −8 down.
A short description of assay [12]: probe aNOTCH3 binding on compound microarray – biochemical, small-molecule microarray, 635/667 nm fluorescence, primary screen (AID 1120).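 Note: probe is a biotin-tagged antibody raised against NOTCH3 rather than NOTCH3 protein; score merges spot fluorescence near 667 nm with spot signal to noise.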 As to conditions: higher = more signal.
The nature of assay [13]: probe aNOTCH2 binding on compound microarray – biochemical, small-molecule microarray, 635/667 nm fluorescence, primary screen (AID 1121).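 Note: score merges feature fluorescence read at 667 nm with its signal to noise.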 The settings on record: higher = more signal.
Assay [14] addresses Carbonic anhydrase 2 (Homo sapiens) (UniProt P00918). Briefly: compounds binding carbonic anhydrase 2 – biochemical, small-molecule microarray, Alexa647-labelled CAII, profiling panel (AID 1122). The settings on record: CAII-A647 binding fluorescence, higher = more signal.
The nature of assay [15]: COS7 lysate on small-molecule microarray, probe aHis, 635 nm (AID 1123).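 Note: z-score combines 667nm fluorescence intensity with signal-to-noise per printed compound spot.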 The settings on record: COS7 cell lysate, fluorescence, higher = more signal.
Assay [16] in a line: probe aLAP1 signal on lysate-treated microarray – cell lysate, small-molecule microarray, COS7 lysate, primary screen (AID 1124).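 Note: lysate comes from COS7 cells expressing LAP1 and is applied at 0.3 µg/mL; score merges spot fluorescence near 667 nm with signal-to-noise over triplicate slides.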 The settings on record: probe aLAP1, fluorescence, higher = more signal.
The test system of a further assay is Sam68 (KHDRBS1). Briefly: compounds binding KHDRBS1 protein – biochemical, small-molecule microarray, 635 nm fluorescence, primary screen (AID 1125).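 Note: score merges 667 nm channel intensity with signal to noise over triplicate slides.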 The settings on record: higher = more signal.
Assay [17] has as its system Chordin-like protein 2 (CHRDL2). The assay is described as follows: compounds binding chordin-like 2 – biochemical, small-molecule microarray, 635 nm fluorescence, primary screen (AID 1126).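 Note: printed compound slides probed with Chrdl2 protein at 4 µg/mL for 1 h at 4 C; score merges 667 nm emission intensity with signal to noise over three replicate slides.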 As to conditions: fluorescence 635 nm, higher = more signal.
In assay [18] the target is Concanavalin-A (Canavalia ensiformis) (UniProt P02866). The assay is described as follows: compounds binding concanavalin A lectin – biochemical, small-molecule microarray, Alexa647 label, 635 nm, artefact control for SMM control protein annotation, primary screen (AID 1127).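 Note: z combines 667 nm emission intensity with signal-to-noise across three replicate slides.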 The settings on record: ConA-A647 binding fluorescence, higher = more signal.

Active and inactive are the calls of the source.

Concanavalin-A (Canavalia ensiformis), sequence (P02866 whole entry, looked up): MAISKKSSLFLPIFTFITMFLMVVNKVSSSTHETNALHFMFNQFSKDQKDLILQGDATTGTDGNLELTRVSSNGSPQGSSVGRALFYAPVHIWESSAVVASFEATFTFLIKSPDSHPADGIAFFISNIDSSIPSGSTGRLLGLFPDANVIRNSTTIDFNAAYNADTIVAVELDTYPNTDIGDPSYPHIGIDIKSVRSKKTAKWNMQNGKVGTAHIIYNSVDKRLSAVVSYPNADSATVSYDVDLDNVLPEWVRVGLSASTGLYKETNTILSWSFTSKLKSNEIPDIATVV
Albumin (Bos taurus), sequence (P02769 whole entry, looked up): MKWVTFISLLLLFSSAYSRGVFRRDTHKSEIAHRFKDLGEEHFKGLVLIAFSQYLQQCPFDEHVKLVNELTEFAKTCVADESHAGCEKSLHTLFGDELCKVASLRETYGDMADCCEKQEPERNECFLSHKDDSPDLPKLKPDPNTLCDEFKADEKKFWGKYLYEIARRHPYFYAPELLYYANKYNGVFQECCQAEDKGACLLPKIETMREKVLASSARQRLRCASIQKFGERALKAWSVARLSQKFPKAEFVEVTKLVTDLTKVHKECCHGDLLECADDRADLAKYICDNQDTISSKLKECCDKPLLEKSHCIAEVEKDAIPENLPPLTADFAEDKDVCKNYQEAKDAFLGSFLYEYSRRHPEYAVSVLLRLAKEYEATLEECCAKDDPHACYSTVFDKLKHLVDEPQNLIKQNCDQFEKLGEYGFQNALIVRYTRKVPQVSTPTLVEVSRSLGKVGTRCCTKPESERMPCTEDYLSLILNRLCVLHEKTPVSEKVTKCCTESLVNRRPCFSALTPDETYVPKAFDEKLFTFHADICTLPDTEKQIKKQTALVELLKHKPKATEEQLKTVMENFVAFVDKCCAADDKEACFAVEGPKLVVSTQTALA
Torsin-1A-interacting protein 1 (Homo sapiens), sequence (Q5JTV8 whole entry, looked up): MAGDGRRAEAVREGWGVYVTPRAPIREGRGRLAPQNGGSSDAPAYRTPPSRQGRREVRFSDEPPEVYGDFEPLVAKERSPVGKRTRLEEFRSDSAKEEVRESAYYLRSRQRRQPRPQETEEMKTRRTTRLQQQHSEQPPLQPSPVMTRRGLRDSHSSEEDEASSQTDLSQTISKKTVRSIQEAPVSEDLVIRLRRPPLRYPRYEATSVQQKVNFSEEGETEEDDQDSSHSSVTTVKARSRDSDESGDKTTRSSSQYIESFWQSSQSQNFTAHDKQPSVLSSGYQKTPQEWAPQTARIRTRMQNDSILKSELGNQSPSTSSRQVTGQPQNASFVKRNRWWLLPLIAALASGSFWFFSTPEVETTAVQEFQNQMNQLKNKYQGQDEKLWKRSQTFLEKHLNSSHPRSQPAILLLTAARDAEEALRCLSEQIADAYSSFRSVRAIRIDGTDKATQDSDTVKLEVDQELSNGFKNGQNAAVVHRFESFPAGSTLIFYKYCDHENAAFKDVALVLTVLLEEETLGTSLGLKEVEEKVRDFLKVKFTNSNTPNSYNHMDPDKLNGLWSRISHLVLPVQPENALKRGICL
Alpha-bungarotoxin (Bungarus multicinctus), sequence (P60615 whole entry, looked up): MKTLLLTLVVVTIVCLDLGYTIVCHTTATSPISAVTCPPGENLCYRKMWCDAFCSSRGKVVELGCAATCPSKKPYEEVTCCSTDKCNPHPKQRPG
Left-right determination factor 2 (Homo sapiens), sequence (O00292 whole entry, looked up): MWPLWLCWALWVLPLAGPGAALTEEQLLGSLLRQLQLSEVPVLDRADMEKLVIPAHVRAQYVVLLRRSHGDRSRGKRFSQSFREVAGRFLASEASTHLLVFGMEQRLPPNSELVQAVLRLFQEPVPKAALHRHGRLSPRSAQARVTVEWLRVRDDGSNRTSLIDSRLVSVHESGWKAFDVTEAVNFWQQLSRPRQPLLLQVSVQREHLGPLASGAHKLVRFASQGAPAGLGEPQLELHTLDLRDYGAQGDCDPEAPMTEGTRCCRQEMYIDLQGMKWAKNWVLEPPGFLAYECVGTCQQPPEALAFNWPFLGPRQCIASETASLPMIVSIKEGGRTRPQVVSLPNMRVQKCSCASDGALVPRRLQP

For the compound `C=CCC(OC(C)=O)[C@@H]1[C@@H](N(Cc2ccc(-c3cccc(C(F)(F)F)c3)o2)C(=O)c2cccc3ccccc23)c2cc(OCCCO)ccc2N1C(=O)c1ccc(-c2ccccc2)cc1` (stereo not given in full), the composite z-score in assay [1] is -0.535; in [3], 0.0289; in [4], -0.638; in assay [5], 0.219; in assay [6], -0.22; in assay [7], -0.138. Also, the composite z-score in assay [8] was -0.182; in [9] it was -0.465; in assay [10], 0.143; with Albumin (Bos taurus), -0.0913; in [12], 0.0058; in assay [13], -0.053. Further, the composite z-score is -0.406 in [14]; -0.647 in [15]; -0.272 in assay [16]; -0.407 with Sam68 (KHDRBS1); 0.634 in [17]; -0.402 in assay [18]. In assay [2], this compound returned a z-score of 0.182. The composite Z-score in [11] is -0.0505 (inactive).
On to `COCCOC(=O)N1C(=O)[C@@]2(c3ccccc31)[C@H](c1ccccc1OCCO)N1[C@H](c3ccccc3)[C@H](c3ccccc3)OC(=O)[C@H]1[C@@H]2C(=O)N1CCc2cc(OC)c(OC)cc2C1`, for which the composite z-score was 0.825 in [1]; 0.415 in assay [3]; 1.29 in assay [4]; 0.0498 in assay [5]; -0.0161 in assay [6]; 0.399 in assay [7]. Also, the composite z-score in [8] is 0.194; in assay [9] it was 0.561; in assay [10], 0.91; with Albumin (Bos taurus) it was -0.274; in assay [12], 0.0833; in assay [13], -0.0176. Also, the composite z-score amounted to 0.335 in [14]; 0.51 in assay [15]; 0.0553 in [16]; 1.27 with Sam68 (KHDRBS1); 0.475 in assay [17]; 1.18 in assay [18]. This compound also registered a z-score in assay [2] of -2.37. Besides, the composite Z-score in assay [11] is 0.511 (inactive).
Regarding `COC(=O)[C@@]1(Cc2ccccc2)[C@H]2c3cc(C(=O)N(C)C)n(Cc4ccccn4)c3C[C@H]2CN1C(=O)c1ccccc1`, the composite z-score was -0.271 in [1]; -0.0545 in assay [3]; 1.92 in assay [4]; 1.35 in assay [5]; 0.241 in [6]; -0.0849 in assay [7]. The composite z-score in assay [8] is 0.85; in assay [9], 1.77; in assay [10], 0.94; with Albumin (Bos taurus), 0.723; in assay [12] it was 0.127; in assay [13], 0.269. The composite z-score is 0.971 in [14]; 3.31 in assay [15]; 1.22 in assay [16]; 1.03 with Sam68 (KHDRBS1); -1.4 in [17]; 1.08 in assay [18]. The compound further had a z-score in [2] of -0.903. In [11], the composite Z-score is 0.146 (inactive).
Consider `C=C(/C(=C/C[C@@H](OC(=O)c1ccncc1)c1ccccc1OCCO)c1cnc2ccccc2c1)C(C)C`, for which the composite z-score in [1] is 1.4; in assay [3], 0.935; in [4], 0.273; in [5] it was -0.531; in assay [6], 0.0044; in [7], -0.195. Also, the composite z-score came to 0.0588 in assay [8]; 1.23 in [9]; 3.08 in assay [10]; 0.635 in the assay with Albumin (Bos taurus); 0.306 in [12]; 0.0002 in assay [13]. Also, the composite z-score in assay [14] came to 0.935; in assay [15] it was 1.5; in assay [16], 0.497; in the assay on Sam68 (KHDRBS1), 1.3; in [17], 1.45; in assay [18], 1.19. Also, the z-score in assay [2] is -4.46. Further, the composite Z-score in [11] was 0.718 (inactive).
For the compound `C=C(CCCC)/C(=C/C[C@H](OC(=O)c1ccncc1)c1ccc(CO)o1)c1cc(C(=O)OC)ccc1OC`, the composite z-score in [1] was -0.0541; in assay [3] it was 0.982; in [4], 0.786; in [5] it was -0.324; in assay [6], -0.196; in assay [7] it was 0.256. The composite z-score is 0.95 in [8]; 0.539 in [9]; 1.28 in assay [10]; 0.572 with Albumin (Bos taurus); 0.201 in assay [12]; -0.0534 in assay [13]. Moreover, the composite z-score in [14] was found to be 0.609; in [15], 1.38; in assay [16], 0.51; in the assay with Sam68 (KHDRBS1), 1.31; in assay [17], 0.487; in assay [18], 1.02. This compound showed a z-score in [2] of -1.93. The composite Z-score in assay [11] is 0.243 (inactive).
Regarding `CC1CC/C=C\[C@H]2OC34C=CCN(c5ccc(Cl)cc5)C(=O)[C@H]3N(C(CO)C(C)C)C(=O)[C@]4(C)C2C(=O)O1` (stereo not given in full), the composite z-score in assay [1] is -0.806; in assay [3], -1.22; in assay [4], -0.505; in assay [5], 0.0376; in [6], -0.152; in assay [7], -0.154. Also, the composite z-score was -0.679 in assay [8]; 0.184 in assay [9]; -0.59 in assay [10]; 0.788 with Albumin (Bos taurus); -0.28 in [12]; -0.174 in [13]. In addition, the composite z-score in [14] is 0.859; in assay [15] it was 0.253; in [16] it was 0.438; in the assay on Sam68 (KHDRBS1) it was -0.932; in assay [17], -0.169; in assay [18], -0.983. The compound also returned a z-score in assay [2] of -0.392. The composite Z-score in assay [11] is -0.0965 (inactive).
